This is a sample that favours compounds with a hit; in the whole collection about 12% have one here.
G9a inh: blocks human histone lysine methyltransferase G9a; Potency, µM (titrated, usually from 102 µM), inactives show at the top dose activity, negative = inhibition, most hits filed as inhibitors; hit rate 8.8% among 350,000; G9a H3K9 monomethylation, AlphaScreen, 2 h; Q96KQ7; note: % is set by controls: 0 for no effect and ±100 for the full control effect; nearly all actives have a fitted effect of over 75% in size
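Chemiluminescent proximity detection of H3K9 monomethylation, read after 10 min bead incubation in the dark. Reaction: 20 nM G9a, 500 nM biotin-H3K9 peptide, 20 uM SAM cofactor, 2 h, room temperature, following 15 min enzyme-compound preincubation.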
BAZ2B block: blocks human BAZ2B. Q9UIF8. AlphaScreen BAZ2B-H3K14Ac peptide displacement. Potency, µM (top dose mostly 114 µM), for inactives: at the top dose activity change, negative = inhibition, usual class: inhibitors. hit rate 4.4% among 360,000. AID 504333; note: % is set by controls: 0 for no effect and ±100 for the full control effect; nearly all actives have a fitted effect of over 60% in size
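AlphaScreen displacement: compounds (up to 110uM) incubated 30 min at room temperature with a preformed 50 nM BAZ2B/50 nM biotinylated H3K14Ac peptide complex in PBS pH 7.4 with Tween-20. Donor and acceptor beads at 10 ug/mL final added, 20 min light-protected before reading.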
L3MBTL1 block: blocks human L3MBTL1; AID 485360; Potency, µM (highest dose often 57.1 µM), without a hit: at the top dose activity, negative = inhibition, most hits filed as inhibitors; hit rate 0.66% among 230,000; AlphaScreen L3MBTL1–H3K9me1 peptide binding; note: % is set by controls: 0 for no effect and ±100 for the full control effect; nearly all actives have a fitted effect of over 60% in size
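L3MBTL1 50 nM + b-AHA-H3(1-15)K9me1 75 nM, 30 min RT; compound added, 30 min RT; streptavidin donor/Ni-chelate acceptor beads 10 ug/mL each final, 30 min RT dark; AlphaScreen read.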
JMJD2A Tudor: JMJD2A Tudor domain (human) inhibition | Potency, µM (top dose mostly 114 µM), for inactives: top-dose activity change, negative = inhibition, hits mostly inhibitors | hit rate 4.4% among 390,000 | O75164 | AlphaScreen JMJD2A-Tudor / H3K4me3 peptide binding; note: % is set by controls: 0 for no effect and ±100 for the full control effect; nearly all actives have a fitted effect of over 50% in size
Target sequence (O75164 whole entry, looked up, the tested form may be a part): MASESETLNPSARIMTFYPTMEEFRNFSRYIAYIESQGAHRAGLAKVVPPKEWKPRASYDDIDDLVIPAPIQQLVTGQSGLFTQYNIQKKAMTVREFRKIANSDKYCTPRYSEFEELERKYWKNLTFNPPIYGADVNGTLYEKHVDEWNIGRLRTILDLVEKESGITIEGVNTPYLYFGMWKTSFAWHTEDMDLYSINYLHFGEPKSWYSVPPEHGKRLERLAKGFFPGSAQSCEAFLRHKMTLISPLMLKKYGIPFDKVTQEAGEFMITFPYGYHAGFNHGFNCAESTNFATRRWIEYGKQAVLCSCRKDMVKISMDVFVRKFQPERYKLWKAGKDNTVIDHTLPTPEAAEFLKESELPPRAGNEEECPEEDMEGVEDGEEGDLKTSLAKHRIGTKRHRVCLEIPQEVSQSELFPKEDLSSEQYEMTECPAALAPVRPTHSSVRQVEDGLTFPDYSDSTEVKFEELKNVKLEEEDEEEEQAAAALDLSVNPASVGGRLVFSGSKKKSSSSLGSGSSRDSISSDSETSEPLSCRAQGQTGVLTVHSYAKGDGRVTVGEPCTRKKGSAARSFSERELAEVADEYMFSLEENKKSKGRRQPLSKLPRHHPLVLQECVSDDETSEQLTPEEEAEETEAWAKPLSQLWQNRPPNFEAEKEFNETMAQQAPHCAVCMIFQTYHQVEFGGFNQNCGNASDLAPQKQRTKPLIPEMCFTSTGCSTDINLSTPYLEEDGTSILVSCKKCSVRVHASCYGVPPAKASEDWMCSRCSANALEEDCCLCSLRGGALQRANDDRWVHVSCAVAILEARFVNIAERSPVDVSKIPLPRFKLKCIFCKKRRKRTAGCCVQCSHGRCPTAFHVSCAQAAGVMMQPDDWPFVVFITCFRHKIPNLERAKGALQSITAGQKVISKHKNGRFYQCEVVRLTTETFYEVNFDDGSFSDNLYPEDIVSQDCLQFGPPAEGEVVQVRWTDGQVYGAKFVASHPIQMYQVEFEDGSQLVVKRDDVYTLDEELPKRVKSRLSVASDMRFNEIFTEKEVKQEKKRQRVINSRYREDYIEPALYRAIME
HP1b chromo inh: HP1-beta chromodomain-methylated histone interaction inhibition; Potency, µM (titrated, usually from 114 µM), for inactives: top-dose activity change, negative = inhibition, hits mostly inhibitors; AID 540317; AlphaScreen HP1-beta / biotin-H3K9me3 peptide binding; hit rate 0.56% among 390,000; note: nearly all actives have a fitted effect of over 70% in size
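HP1-beta protein (50 nM final) preincubated 30 min at room temperature with biotinylated H3(1-18)K9me3 peptide (50 nM) in PBS pH 7.4, 0.01% Tween-20, then compound added for 30 min. AlphaScreen streptavidin donor/nickel chelate acceptor beads (10 ug/mL final), 30 min dark, luminescence read.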
Sfp inh: Sfp phosphopantetheinyl transferase inhibition; Q9F4F7; Biochemical Sfp PPTase activity, qHTS; Potency, µM, for the others: largest response in the series, negative = inhibition, actives largely listed as inhibitors; hit rate 3.5% among 310,000;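 note: the enzyme is Sfp with the accession as filed and its product quenches rhodamine fluorescence; 0% = enzyme reaction without inhibitor and -100% = no enzyme wells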
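Compounds were incubated with enzyme (final 15 nM) for 15 min at room temperature before substrate addition started the reaction. Fluorescence at 525 nm excitation, 598 nm emission was recorded immediately and after 30 minutes.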
* = called active by the depositor; ? = inconclusive; . = no result shown; [ ] = another dose, or the depositor's remark. Calls come from the whole dose curve; as a rule, active = well fitted curve in the direction sought with a large enough effect; inconclusive = small, poorly fitted or top-dose-only effect, or another doubt; inactive = no such curve, though single readings can be large; an effect the other way counts as inactive or inconclusive. Potency is the fitted concentration of half-maximal effect.

SMILES	G9a inh	BAZ2B block	L3MBTL1 block	JMJD2A Tudor	HP1b chromo inh	Sfp inh
COCC(=O)N1CCC2(CC1)CCN(C(=O)NC(C)C)CC2	4%[12.7 µM]	.	.	.	.	11%
CC(C)c1ccc(NC(=O)C(c2ccccc2)N(Cc2ccco2)C(=O)CC2NC(=O)NC2=O)cc1 (stereo unspecified)	14µM*	?	.	-34%	-8%	-9%
CCN(C(=S)Nc1cccnc1)c1ccccc1	-37%	-17%	14%	-3%	18%	-20%
Cc1cc(=O)n2[nH]c(C(=O)O)nc2n1	?	?	-2%	8.9µM*	-27%	?
O=c1c2cccnc2[nH]c(=S)n1Cc1ccccc1	-17%	10%	-1%	-28%	30%	-9%
CCn1c(-c2nn(C)c(C)c2Cl)n[nH]c1=S	2.2µM*	0%	3%	?	38%	-3%
O=[N+]([O-])c1ccc(Oc2ccc(F)cc2)c2ccncc12	?	50µM*	.	?	-34%	-7%
O=C(CCN1CCCCC1)c1ccc2c(c1)OCO2	7.9µM*	-24%[57.1 µM]	-6%	0%	31%	?
COc1ccc(S(=O)(=O)Nc2ccc3c(c2)N(C(C)=O)CCC3)cc1F	6%[59 µM]	-6%	.	-11%	13%	.
CC(C)c1cnc2c(c1SCc1ccc([N+](=O)[O-])cc1)c(=O)n(C)c(=O)n2C	?	-32%	.	-19%	24%[57 µM]	.
Cc1ccc2nc(-c3cccc(-c4nc5ccc(C)cc5o4)n3)oc2c1	.	.	.	18µM*	?	.
CCN1CCN(C(=O)c2cc3cc([N+](=O)[O-])ccc3oc2=O)CC1	?	-2%	1%	1%	29%	7%
CCOc1ccc2ncc(S(=O)(=O)c3ccccc3)c(N3CCN(c4ccccc4)CC3)c2c1	.	.	.	?	-15%	.
C#CCOCCOCCOCCNc1nc(N2CCN(C(=O)[C@H]([C@@H](C)CC)n3cc([C@@H](N)Cc4ccc(O)cc4)nn3)CC2)nc(N2CCN(C(=O)[C@H](CCCCN)n3cc([C@@H](N)CC(C)C)nn3)CC2)n1	?	79µM*	-24%	.	.	8%
Cc1cccc(OCCCCn2c(C3CC(=O)N(c4ccccc4Cl)C3)nc3ccccc32)c1 (stereo unspecified)	13µM*	50µM*	.	-35%	3%	.
Cc1ccc(-n2ncc3c(N4CCN(C)CC4)ncnc32)cc1C	-26%[59 µM]	-7%	.	-20%	-8%	.
CC(O)c1n(C)c(Cl)c[n+]1C (stereo unspecified)	11µM*	1%	.	?	9%	10%
Cc1ccc(NCc2ccc(Cl)nc2)c(NCc2ccc(Cl)nc2)c1	35µM*	35µM*	.	-32%	-1%	7%
COc1ccccc1-c1nnc(SCC(=O)c2ccc(Cl)cc2)n1-c1ccccc1	-44%[59 µM]	-28%	.	-26%	14%	.
O=C1CNC(=S)N1CCOc1ccccc1	24%	-16%	-1%	0%	28%	17%
O=[N+]([O-])c1ccccc1CNc1ccc(F)c(Cl)c1	?	50µM*	-2%	?	-29%	-16%
COC(=O)c1sccc1NC(=O)CN1CCN(c2ccc(F)cc2)CC1	45µM*	?	-1%	?	-14%	-12%
O=C(CSc1nc2ccc(Cl)cc2[nH]1)c1c[nH]c2ccccc12	20µM*	-19%	-6%	-10%	30%	23%
COc1ccc(CCn2c3c(c(=O)[nH]c2=S)CN(C)CN3)cc1OC	.	.	.	-17%	20%	.
C=C(C(C)=O)C(O)c1ccc2ccccc2c1 (stereo unspecified)	.	.	.	.	.	-17%
SMILES	G9a inh	BAZ2B block	L3MBTL1 block	JMJD2A Tudor	HP1b chromo inh	Sfp inh
COc1ccc(CNC(=O)Cn2ccc3cc(S(=O)(=O)N4CCCCC4)ccc32)cc1OC	-27%[59 µM]	-22%	.	-15%	34%	.
COC(=O)C(C)Sc1ccc2nnc(-c3ccccc3)n2n1 (stereo unspecified)	?	.	.	-9%	25%	10%
Cc1ccc(-n2ncc3c(NCCCN4CCOCC4)ncnc32)cc1C	6%[59 µM]	2%	.	-17%	24%	.
COc1ccc(-c2cc(-c3ccc(OC)c(OC)c3)n[nH]2)c(O)c1	?	4%	.	-29%	8%	-2%
Nc1nc(=S)c2ncn(C3OC(CO)C(O)C3O)c2[nH]1 (stereo unspecified)	2µM*	45µM*	25µM*	7.9µM*	?	6.3µM*
S=c1[nH]nc(-c2ccc(Cl)cc2Cl)n1-c1ccccc1	6.3µM*	-28%	-2%	-13%	28%	19%
Cc1ccccc1-n1ccnc1SCC(=O)O	-15%	-21%	.	-12%	25%	5%
Cc1cccc(C)c1-n1ncc(C(=O)O)c1C1CCN(C(=O)OC(C)(C)C)CC1	7%[59 µM]	3%	.	9%	35%	.
O=C(CC1C(=O)N(c2ccccc2)C(=O)N1Cc1ccc(F)cc1)Nc1cccc(F)c1 (stereo unspecified)	?	-3%	.	-18%	10%	.
CCOC(=O)C1=C(O)/C(=C/c2ccccn2)SC1=Nc1ccc(Cl)cc1	-6%	-33%	-13%	-25%	14%	32µM*
O=[N+]([O-])c1cccc(-c2n[nH]c(=S)n2-c2ccc(Br)cc2)c1	6.3µM*	-37%	-9%	?	-1%	-5%
CCN1CCN(C(=S)NCC2CCCO2)CC1 (stereo unspecified)	40µM*	50µM*	-1%	7.9µM*	?	-22%
Cc1cc(CNCCN(C)C)c(C)n1-c1cc(S(=O)(=O)N2CCOCC2)ccc1N1CCCC1	.	.	.	8.9µM*	-14%	.
COc1ccc(N/C=C(\C#N)c2ccc(OCCCF)cc2)cc1	-12%[12.7 µM]	?	.	?	-12%	-5%
COc1ccc(N(C(=O)c2ccn[nH]2)C(C(=O)NC(C)(C)C)c2ccc(F)cc2)cc1 (stereo unspecified)	1%[59 µM]	7%	.	-11%	20%	0%
CCCc1nn2c(=O)cc(COc3ccc(NC(=O)c4ccco4)cc3)nc2s1	26%	4%	.	?	15%	11%
CCn1cc2nc(SCc3cccc(C(F)(F)F)c3)n(Cc3ccc(C)cc3)c(=O)c2n1	8%[59 µM]	2%	.	-25%	5%	.
CCCS(=O)(=O)Nc1cc(-c2cn3cccc(C)c3n2)ccc1C	-15%[59 µM]	?	.	-27%	6%	.
CCOc1cc(CNc2cccc3ccccc23)cc(Br)c1OCC(=O)NC(C)(C)C	-3%[12.7 µM]	-7%	.	-34%	2%	17%
CCOc1ccc(NC(=O)Nc2ccc(Cc3ccncc3)cc2)cc1	9%	5%	.	-9%	32%	10%
